CYP2C9 act: human CYP2C9 activators, primary screen, biochemical, luminescence. Cytochrome P450 2C9 (Homo sapiens), P11712. recombinant CYP2C9, luciferin-H conversion; active compounds read high; factor 1 = untreated enzyme, 0 = blocked. activation factor at 5 µM. 96,000 compounds, 1.4% hits. AID 1024, 2008;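 active = activation factor of 2 or more for CYP2C9 at a 5 µM dose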
CYP2C19 inh: blockers of cytochrome P450 2C19 activity – biochemical, luminescence, ADME assay, primary screen. P33261. CYP2C19 Supersomes, luciferin-H EGE luminescence, 30 min. inhibition, % at 5 µM. 96,000 compounds, 21% hits;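 active = CYP2C19 inhibition above a set limit at 5 µM in the primary screen, cut at about 50% in these data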
Mac1 fbg inh: inhibitors of CD11b/CD18 adhesion to fibrinogen, primary screen, K562 cells, luminescence; ATPlite luminescence; Mn2+ added to activate the integrin; AID 1497, 2009; 93,000 compounds, 0.54% hits; inhibition, % at 10 µM; Integrin beta-2 (Homo sapiens) + Integrin alpha-M (Homo sapiens), P05107+P11215;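 active = primary inhibition of 50% or more at 10 µM, then 40% or more on retest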
Target sequence (P05107 whole entry, looked up, other chains not shown): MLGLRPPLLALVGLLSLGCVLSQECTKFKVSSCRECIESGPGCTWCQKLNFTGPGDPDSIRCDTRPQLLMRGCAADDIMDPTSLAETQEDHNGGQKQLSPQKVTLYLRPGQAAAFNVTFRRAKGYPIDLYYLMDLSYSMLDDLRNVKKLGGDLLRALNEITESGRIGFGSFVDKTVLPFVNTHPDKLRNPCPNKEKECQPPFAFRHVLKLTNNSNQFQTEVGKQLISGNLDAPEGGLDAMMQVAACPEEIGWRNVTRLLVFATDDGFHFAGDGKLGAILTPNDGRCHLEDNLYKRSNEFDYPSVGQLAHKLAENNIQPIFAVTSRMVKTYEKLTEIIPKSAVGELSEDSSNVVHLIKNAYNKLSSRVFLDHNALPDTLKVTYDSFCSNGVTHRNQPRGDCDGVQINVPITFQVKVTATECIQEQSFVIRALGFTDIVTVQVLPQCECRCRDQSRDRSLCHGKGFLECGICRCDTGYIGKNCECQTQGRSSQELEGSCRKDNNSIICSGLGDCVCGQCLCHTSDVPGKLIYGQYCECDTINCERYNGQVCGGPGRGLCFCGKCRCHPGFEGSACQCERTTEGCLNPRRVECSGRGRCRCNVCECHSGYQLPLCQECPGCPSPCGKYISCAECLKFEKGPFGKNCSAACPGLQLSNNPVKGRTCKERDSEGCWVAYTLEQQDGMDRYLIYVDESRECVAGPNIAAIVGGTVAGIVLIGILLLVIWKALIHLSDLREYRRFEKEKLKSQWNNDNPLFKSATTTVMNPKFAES
CD11b adhes enh: enhancers of CD11b/CD18 adhesion to fibrinogen, primary screen, K562 cells, luminescence. ATPlite luminescence. 93,000 compounds, 0.07% hits. Integrin beta-2 (Homo sapiens) + Integrin alpha-M (Homo sapiens), P05107+P11215. activation, % at 10 µM;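 active = 10 µM primary screen giving 50% or more activity, confirmed by 40% or more on retest at that dose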
CYP2C9 inh: blockers of cytochrome P450 2C9 activity – biochemical, luminescence, ADME assay, primary screen. AID 777, 2007. CYP2C9 Supersomes, luciferin-H conversion. 96,000 compounds, 20% hits. inhibition, % at 5 µM. P11712;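 active = blocking of liver enzyme CYP2C9 beyond about 50% at 5 µM, limit read from the data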
CYP2C19 activ: human CYP2C19 activators, primary screen, biochemical, luminescence; 96,000 tested, under 10 active; activation factor at 5 µM; Cytochrome P450 2C19 (Homo sapiens), P33261; recombinant CYP2C19, luciferin-H EGE luminescence; active compounds read high; 0 = fully inhibited enzyme, 1 = untreated enzyme;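 active = activation factor of at least 2 at 5 µM in the primary screen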
Numbers stand for hits; . = inactive; / = no result given; ! = not active in a repeat. Hits are enriched below; roughly 28% of the tested compounds scored in any of these assays.

SMILES	CYP2C9 act	CYP2C19 inh	Mac1 fbg inh	CD11b adhes enh	CYP2C9 inh	CYP2C19 activ
CN(C)C1(c2nnnn2-c2ccc(Cl)cc2)CCCCC1	.	93.1	.	.	.	.
CP(=O)(O)CCCN	.	61.4	.	.	.	.
O=C(COc1ccc(Br)cc1)N1CCN(Cc2ccncc2)CC1	.	82.8	.	.	62.8	.
CCOc1c(P(=S)(N(C)C)N(C)C)c(C)nn1-c1ccccc1	.	88.8	.	.	78.5	.
CCOC(=O)c1c(C)c(P(=S)(N2CCOCC2)N2CCOCC2)n(C)c1C	.	.	.	.	.	.
CCCCCCn1c(O)c(C=NC2CCN(Cc3ccccc3)CC2)c(=O)[nH]c1=O	.	.	.	.	72.8	.
Fc1ccc(C2NCCc3[nH]cnc32)cc1 (stereo unspecified)	/	/	.	.	/	/
O=C(NC(Cc1ccccc1)C(=O)N1CCC2(CC1)OCCO2)C1CCCCC1 (stereo unspecified)	.	.	/	/	.	.
CCC(=NCCCN(CC)CC)c1c(O)n(-c2ccccc2)c(=O)[nH]c1=O	.	.	.	.	.	.
CC(C)CCNC(=O)c1c(N)n(CC2CCCO2)c2nc3ccccc3nc12 (stereo unspecified)	.	61.0	.	.	95.3	.
Nc1ccccc1C(=O)OCCOc1ccccc1	.	92.1	.	.	73.5	.
Cc1cccc(OCC(=O)N2CCN(Cc3ccncc3)CC2)c1	.	91.9	.	.	88.5	.
COc1cccc(-c2cc(C(F)(F)F)n3nc(C(=O)N4CCC5(CC4)OCCO5)cc3n2)c1	.	77.3	.	.	69.0	.
CC1(C)CN=C(Nc2ccc(F)c(F)c2)S1	.	61.6	.	.	.	.
COc1ccc(N2C(=O)CC(N3CC=C(c4ccccc4)CC3)C2=O)cc1 (stereo unspecified)	.	.	.	.	.	.
O/N=C1/C(=C\c2ccccc2)N2CCC1CC2	.	83.3	.	.	.	.
CCCCn1c(O)c(C=Nc2c(C)n(C)n(-c3ccccc3)c2=O)c(=O)[nH]c1=O	.	.	.	.	.	.
O=C(C(Cc1ccccc1)NS(=O)(=O)c1ccc(F)cc1)N1CCC2(CC1)OCCO2 (stereo unspecified)	.	80.0	.	.	.	.
Cc1ccc(N2C(=O)NC(=O)C3(Cc4ccccc4N4CCN(c5ccccc5)CC43)C2=O)cc1 (stereo unspecified)	.	.	.	.	.	.
CC1(C)CSC(Nc2ccc(F)c(Cl)c2)=N1	.	.	.	.	.	.
CC(NCc1cccc(Cl)c1Cl)C(O)c1ccccc1 (stereo unspecified)	/	/	.	.	/	/
O=c1[nH]c(=S)n(Cc2ccc(F)cc2)c(O)c1/C=N/N1CCCCCC1	/	/	.	.	/	/
OC1(c2ccc(F)cc2)CC2CCC(C1)N2Cc1nnnn1C1CCCCC1 (stereo unspecified)	.	50.3	/	/	.	.
Cc1ccnc(-n2c(-c3ccccc3)nc3ccccc3c2=O)c1	.	.	.	.	.	.
C(#CCN1CCOCC1)COCC#Cc1ccccc1	.	59.8	.	.	.	.
SMILES	CYP2C9 act	CYP2C19 inh	Mac1 fbg inh	CD11b adhes enh	CYP2C9 inh	CYP2C19 activ
CCc1cc2c(s1)NC(=O)CN=C2c1cccs1	.	.	.	.	.	.
O=c1[nH]c(=O)n(CCC2=CCCCC2)c(O)c1C=NC1CCN(Cc2ccccc2)CC1	.	.	.	.	80.2	.
Cc1ccc(CN2C(=O)NC(=O)C3(Cc4c(nc5ccccn5c4=O)N4CCCCCC43)C2=O)cc1 (stereo unspecified)	.	.	.	.	.	.
CCCCn1c(O)c(C(CC)=Nc2cccc(C(=O)O)c2)c(=O)[nH]c1=O	.	.	/	/	.	.
CCC(C)NC(=O)c1c(N)n(CC2CCCO2)c2nc3ccccc3nc12 (stereo unspecified)	.	.	.	.	.	.
O=C(COc1ccc2ccccc2c1)N1CCN(CC2CC3C=CC2C3)CC1 (stereo unspecified)	.	.	/	/	.	.
CN(C)C1(c2nnnn2CCOC(=O)Nc2ccc(Cl)cc2)CCCCC1	.	100.0	.	.	86.7	.
O=C1Nc2ccccc2/C1=C/c1cnc[nH]1	.	98.9	/	/	92.1	.
OCCN1C2CCC1CC(O)(c1ccc(F)cc1)C2 (stereo unspecified)	.	.	.	.	.	.
CC(C)COc1ccc(C2(C#N)CC[N+](C)(C)CC2)cc1	.	.	/	/	.	.
Brc1ccc(CN2CCNCC2)s1	.	.	.	.	.	.
Nc1c(C(=O)NCCc2ccccc2)c2nc3ccccc3nc2n1CCN1CCOCC1	.	67.2	.	.	97.1	.
Cn1c(O)c(C=NCc2ccco2)c(=O)n(C)c1=O	.	52.3	.	.	.	.
COc1ccc(OC)c(CN2CCN(C(=O)COc3cccc(C)c3)CC2)c1	.	61.7	.	.	.	.
CC(=NCc1ccc(F)cc1)c1c(O)n(C)c(=O)n(C)c1=O	.	.	.	.	.	.
Cc1ccc(C(=O)Nc2ccc(-n3ccnc3P(=O)(O)c3ccccc3)cc2)cc1	.	.	.	.	.	.
COc1ccccc1CN1CCN(C(=O)COc2cccc(C)c2)CC1	.	.	.	.	.	.
CN1C(=O)N(C)C(=O)C2(Cc3ccccc3N3CCOCC32)C1=O (stereo unspecified)	.	98.1	/	/	.	.
COc1ccc(CCNC(=O)c2c(N)n(CCN3CCOCC3)c3nc4ccccc4nc23)cc1	.	.	.	.	50.3	.
CN(C)CCOC(=O)c1cn(Cc2ccccc2)c2ccccc12	.	.	/	/	.	.
Cc1nn(Cc2ccccc2)c(Cl)c1C(=O)OC(C)C(=O)Nc1ccc(F)cc1Cl (stereo unspecified)	/	/	.	.	/	/
FC(F)(F)c1ccc2c(c1)NP(=S)(N1CCOCC1)c1nccn1-2 (stereo unspecified)	.	61.4	.	.	.	.
CCCCSC1=NN1c1nc(N)nc(C)c1CC	.	.	.	.	.	.
Cc1sc2ncn(CC(=O)NCCCC(=O)N3CCC4(CC3)OCCO4)c(=O)c2c1C	.	.	/	/	.	.
COc1cccc(/C=C2\N=C(c3cncc(Br)c3)OC2=O)c1	/	/	.	.	/	/
Cc1cccc(N2CCc3c2nc2ccccc2c3N)c1	.	76.7!	.	.	65.0!	.
COc1cc(OC)c(OC)cc1CNC(C)C(O)c1ccccc1 (stereo unspecified)	.	66.9	.	.	.	.
CC1=CC(C)C(COC(N)=O)(COC(N)=O)C(C)C1 (stereo unspecified)	.	.	.	.	.	.
CCCCOP(=O)(CN1CCOCC1)OCCCC	.	.	/	/	.	.

Compound activity: PubChem BioAssay, Sanford-Burnham Center for Chemical Genomics
